Four compounds from the supplement of paper PMC7057948, “A genome-wide approach for identification and characterisation of metabolite-inducible systems” (Nature Communications, 2020) can be followed below.

Structures are written as SMILES.
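Also: RFP excited at 585 nm with emission read at 620 nm, culture medium blanks subtracted from fluorescence and absorbance prior to normalisation.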

This test relates to HpdA/P_H16_RS24175 L-tyrosine biosensor (pEH158). The experiment in a line: relative induction of RFP reporter vs primary effector (background-corrected); higher = stronger activation of the biosensor. The note with it: inducer concentration 5 mM; 6 h; Cupriavidus necator H16; minimal medium + 0.4% gluconate. Here is the method:
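C. necator H16 strains, each carrying one of 21 transcription factor/inducible promoter–mRFP biosensor plasmids, were grown in minimal medium in 96-well plates (robotic platform). Each was exposed to 46 structurally or metabolically related compounds at 5 mM at 30 °C. OD-normalised RFP fluorescence was read 6 h later and expressed as relative induction (%) = 100 × (FL compound − FL uninduced)/(FL primary inducer − FL uninduced); mean of n=4.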
As to `O=C(O)CCC(=O)O` [succinate], the “relative induction of RFP reporter” value is -0.126%.

For the compound `O=C(O)/C=C\C=C/C(=O)O` [cis,cis-muconate], the “relative induction of RFP reporter” value was determined as 0.00769%. The same measure for `N[C@@H](Cc1c[nH]c2ccccc12)C(=O)O` [L-tryptophan]: 0.00902%; for `NCC(O)C(=O)O` (centres undefined) [3-amino-2-hydroxypropanoate]: -0.0973%.
